The values that follow come from PubChem BioAssay (EPA / NIEHS).

The target in assay [1] is human Neurokinin, NK2 Receptor, TACR2 (gene 6865) (UniProt P21452). In words: NVS_GPCR_hNK2: NovaScreen (NVS) G Protein-Coupled Receptor Assay for human Neurokinin, NK2 Receptor (AID 2283278).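 Further: actives reduce bound radioligand signal relative to DMSO baseline.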 Summed up:
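Cell-free radioligand binding using receptor protein extracted from CHO cells; readings taken 4 hours after chemical dosing by filter-based scintillation counting. Primary screen ran single concentration (25 uM) in duplicate; actives followed up in concentration series, loss-of-signal versus DMSO baseline.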

The target of assay [2] is human Leukotriene B4 Receptor 1 (LTB4-BLT1), LTB4R (gene 1241) (UniProt Q15722). In words: NVS_GPCR_hLTB4_BLT1: NovaScreen (NVS) G Protein-Coupled Receptor Assay for human Leukotriene B4 Receptor 1 (LTB4-BLT1) (AID 2283271). In outline: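 Cell-free human neutrophil receptor preparation, 1 h exposure, radioligand binding read by filter scintillation counting. Single 25 uM duplicate screen, then concentration series topping at 50 uM; binding loss scored against DMSO baseline.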

For assay [3], the target named is Neuropeptide Y receptor type 2 (Homo sapiens) (UniProt P49146). In words: NVS_GPCR_hNPY2: NovaScreen (NVS) G Protein-Coupled Receptor Assay for human Neuropeptide Receptor Y2 (NPY2) (AID 2283277). In outline: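 Chemicals were first tested in duplicate at 25 uM, then actives in singleton concentration series to 50 uM. Tracer binding to SK-N-MC-derived protein measured cell-free after 1 h via filter scintillation; signal loss relative to DMSO.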

Assay [4] has as its target D(1A) dopamine receptor (Homo sapiens) (UniProt P21728). Put plainly: NVS_GPCR_hDRD1: NovaScreen (NVS) G Protein-Coupled Receptor Assay for human Dopamine Receptor D1 (DRD1) (AID 2283269). Summed up:
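Cell-free competition with radioligand, filter-trapped and scintillation-counted 1 h post-dose, using HEK293-derived human D1 preparation. Duplicate single-point testing at 25 uM first, then concentration series for actives; DMSO served as baseline, loss-of-signal scored.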

The target in assay [5] is human Muscarinic, M4 Receptor, CHRM4 (gene 1132) (UniProt P08173). Put plainly: NVS_GPCR_hM4: NovaScreen (NVS) G Protein-Coupled Receptor Assay for human Muscarinic, M4 Receptor (AID 2283274). Summed up:
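Filter-based scintillation counting of radioligand bound to CHO-expressed human M4 preparations after 1 h; loss of signal fitted versus DMSO. Initial duplicate testing at 25 uM, concentration-response follow-up for actives.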

Results filed as inconclusive are left out. Some compounds were tested as several samples or in several runs, with calls that do not always agree. Active and inactive are the calls of the source. How the source made its calls: active means hit-call score of the fitted dose curve at least 0.9, where 1 is the maximum; inconclusive means response in the unintended direction; inactive means score below 0.9.

Sequence of human Neurokinin, NK2 Receptor, TACR2 (gene 6865) (P21452 whole entry, looked up): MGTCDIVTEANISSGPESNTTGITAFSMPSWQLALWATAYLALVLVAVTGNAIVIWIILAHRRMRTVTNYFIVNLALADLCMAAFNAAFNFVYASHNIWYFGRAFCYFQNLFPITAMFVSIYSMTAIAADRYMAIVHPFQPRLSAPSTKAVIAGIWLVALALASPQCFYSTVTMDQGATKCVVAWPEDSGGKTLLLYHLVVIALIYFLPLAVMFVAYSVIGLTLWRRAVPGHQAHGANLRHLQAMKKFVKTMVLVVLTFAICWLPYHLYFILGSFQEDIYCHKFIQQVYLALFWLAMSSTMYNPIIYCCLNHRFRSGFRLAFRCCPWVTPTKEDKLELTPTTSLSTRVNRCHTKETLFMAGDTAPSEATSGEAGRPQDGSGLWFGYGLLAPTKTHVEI
Sequence of D(1A) dopamine receptor (Homo sapiens) (P21728 whole entry, looked up): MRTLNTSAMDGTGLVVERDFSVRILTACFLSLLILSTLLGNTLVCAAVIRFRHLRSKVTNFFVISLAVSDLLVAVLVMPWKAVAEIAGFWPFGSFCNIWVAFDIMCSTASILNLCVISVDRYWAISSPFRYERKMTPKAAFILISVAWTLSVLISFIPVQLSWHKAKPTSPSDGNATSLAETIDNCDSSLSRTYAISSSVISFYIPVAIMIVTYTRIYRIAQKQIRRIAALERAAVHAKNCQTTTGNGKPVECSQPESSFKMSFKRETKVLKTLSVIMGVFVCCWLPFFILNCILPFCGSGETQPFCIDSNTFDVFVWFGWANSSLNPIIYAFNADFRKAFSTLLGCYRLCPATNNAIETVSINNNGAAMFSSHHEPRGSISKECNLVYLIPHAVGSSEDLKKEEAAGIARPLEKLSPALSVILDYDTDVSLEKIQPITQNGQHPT
Sequence of human Leukotriene B4 Receptor 1 (LTB4-BLT1), LTB4R (gene 1241) (Q15722 whole entry, looked up): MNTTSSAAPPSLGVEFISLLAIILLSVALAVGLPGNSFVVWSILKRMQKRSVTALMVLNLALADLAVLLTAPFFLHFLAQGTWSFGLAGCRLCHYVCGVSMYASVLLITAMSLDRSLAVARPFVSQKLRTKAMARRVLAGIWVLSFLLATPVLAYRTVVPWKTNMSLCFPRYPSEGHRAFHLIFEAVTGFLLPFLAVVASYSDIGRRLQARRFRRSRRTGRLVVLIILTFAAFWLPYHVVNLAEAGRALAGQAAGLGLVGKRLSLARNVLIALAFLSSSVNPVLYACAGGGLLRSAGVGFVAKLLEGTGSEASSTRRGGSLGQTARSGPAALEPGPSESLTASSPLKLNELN
Sequence of Neuropeptide Y receptor type 2 (Homo sapiens) (P49146 whole entry, looked up): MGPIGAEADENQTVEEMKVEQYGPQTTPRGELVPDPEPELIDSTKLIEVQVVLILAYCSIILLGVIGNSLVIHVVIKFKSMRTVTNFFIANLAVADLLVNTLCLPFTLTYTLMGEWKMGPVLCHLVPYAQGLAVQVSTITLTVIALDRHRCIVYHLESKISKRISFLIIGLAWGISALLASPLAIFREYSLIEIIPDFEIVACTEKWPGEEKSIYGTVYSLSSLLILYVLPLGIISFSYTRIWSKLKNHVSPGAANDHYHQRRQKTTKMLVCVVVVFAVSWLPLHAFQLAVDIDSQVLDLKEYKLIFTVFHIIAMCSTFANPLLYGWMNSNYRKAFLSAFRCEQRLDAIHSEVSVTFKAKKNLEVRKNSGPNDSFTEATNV
Sequence of human Muscarinic, M4 Receptor, CHRM4 (gene 1132) (P08173 whole entry, looked up): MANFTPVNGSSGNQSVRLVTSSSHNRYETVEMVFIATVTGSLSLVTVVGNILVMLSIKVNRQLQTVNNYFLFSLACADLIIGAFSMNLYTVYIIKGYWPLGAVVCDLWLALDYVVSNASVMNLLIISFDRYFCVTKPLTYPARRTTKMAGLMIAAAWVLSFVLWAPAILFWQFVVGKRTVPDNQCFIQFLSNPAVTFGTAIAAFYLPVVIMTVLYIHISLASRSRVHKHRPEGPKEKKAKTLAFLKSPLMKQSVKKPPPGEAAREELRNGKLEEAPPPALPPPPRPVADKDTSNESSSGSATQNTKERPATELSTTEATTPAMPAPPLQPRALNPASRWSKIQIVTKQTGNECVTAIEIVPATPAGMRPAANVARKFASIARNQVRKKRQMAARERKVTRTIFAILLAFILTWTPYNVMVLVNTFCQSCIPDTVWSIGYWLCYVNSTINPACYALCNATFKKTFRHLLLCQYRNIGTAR

In the case of `CC[C@H](C)[C@H]1O[C@]2(C=C[C@@H]1C)C[C@@H]1C[C@@H](C/C=C(\C)[C@@H](O[C@H]3C[C@H](OC)[C@@H](O[C@H]4C[C@H](OC)[C@@H](O)[C@H](C)O4)[C@H](C)O3)[C@@H](C)/C=C/C=C3\CO[C@@H]4[C@H](O)C(C)=C[C@@H](C(=O)O1)[C@]34O)O2` (tested in a mixture with another compound), the AC50 (usually the midpoint of the concentration-response curve, whichever way the signal moves) in assay [1] was 6.9 µM (active).

With `O=S(=O)(O)C(F)(F)C(F)(F)C(F)(F)C(F)(F)C(F)(F)C(F)(F)C(F)(F)C(F)(F)F`, the AC50 in assay [2] was 30.1 µM (active) [middle of 4 runs]. Further, the compound was classed as inactive in assay [3] and in assay [1].

In the case of `Oc1cc(Cl)ccc1Oc1ccc(Cl)cc1Cl`, the AC50 in assay [4] is 25 µM (active); in assay [1] it was 25.5 µM (active). Moreover, the result in assay [4] and in assay [5] was inactive.
